Reference: PubChem BioAssay (Tox21)
Results filed as inconclusive are left out. Calls of active or inactive are those of the source. Unless noted, the call rests on the fitted dose curve; in most records, active means well fitted curve in the direction sought with a large enough effect in the repeat runs; inconclusive means weak or mixed curves; inactive means no such curve, though single readings can be large; an effect the other way counts as inactive or inconclusive.

Columns and labels:
[1] = qHTS RealTime-Glo MT Cell Viability Assay in HepG2 cells - 0 hour (AID 1224889); further: nearly all actives have a fitted effect of over 50% in size
In short: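 Luminescence read-out: viable HepG2 cells reduce a prosubstrate to a NanoLuc substrate, giving a signal proportional to live cell number. Reads taken at 0, 8, 16, 24, 32 and 40 h of compound exposure at 37 C.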

[2] = A CellTox Green Cytotoxicity Assay to monitor cytotoxicity in HepG2 cells - 8 hour (AID 1224890); further: nearly all actives have a fitted effect of over 45% in size; further: potency means the concentration at half of the fitted maximal effect
In short: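 Nonlytic assay: viable cells exclude the dye, so fluorescence scales with cell death. HepG2 at 600 cells/well, compounds added after 5 h, signal read across 40 h.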

[3] = qHTS assay to identify small molecule antagonists of the estrogen receptor alpha (ER-alpha) signaling pathway using the BG1 cell line in the presence of 0.1 nM 17-beta-estradiol - cell viability counter screen (AID 1259241); further: nearly all actives have a fitted effect of over 40% in size
In short: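 Measures cytotoxicity alongside the ER-alpha antagonist readout: VM7Luc4E2 cells, charcoal-stripped serum, 0.1 nM 17beta-estradiol final, 22 hr compound incubation at 37C, CellTiter-Fluor fluorescence.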

[4] = qHTS assay to identify small molecule antagonists of the androgen receptor (AR) signaling pathway using the MDA cell line in the presence of 0.5 nM R1881 - cell viability counter screen (AID 1259242); further: nearly all actives have a fitted effect of over 45% in size
In short: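 R1881 at 0.5 nM final stimulated MDA-kb2 cells during 16 hr compound treatment at 37C. Cytotoxicity read: CellTiter-Fluor fluorescence after 30 min.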

[5] = target: Androgen receptor (Homo sapiens) (UniProt P10275); assay: qHTS assay to identify small molecule antagonists of the androgen receptor (AR) signaling pathway using the MDA cell line in the presence of 0.5 nM R1881 (AID 1259243); further: nearly all actives have a fitted effect of over 50% in size
Sequence of Androgen receptor (Homo sapiens) (P10275 whole entry, looked up): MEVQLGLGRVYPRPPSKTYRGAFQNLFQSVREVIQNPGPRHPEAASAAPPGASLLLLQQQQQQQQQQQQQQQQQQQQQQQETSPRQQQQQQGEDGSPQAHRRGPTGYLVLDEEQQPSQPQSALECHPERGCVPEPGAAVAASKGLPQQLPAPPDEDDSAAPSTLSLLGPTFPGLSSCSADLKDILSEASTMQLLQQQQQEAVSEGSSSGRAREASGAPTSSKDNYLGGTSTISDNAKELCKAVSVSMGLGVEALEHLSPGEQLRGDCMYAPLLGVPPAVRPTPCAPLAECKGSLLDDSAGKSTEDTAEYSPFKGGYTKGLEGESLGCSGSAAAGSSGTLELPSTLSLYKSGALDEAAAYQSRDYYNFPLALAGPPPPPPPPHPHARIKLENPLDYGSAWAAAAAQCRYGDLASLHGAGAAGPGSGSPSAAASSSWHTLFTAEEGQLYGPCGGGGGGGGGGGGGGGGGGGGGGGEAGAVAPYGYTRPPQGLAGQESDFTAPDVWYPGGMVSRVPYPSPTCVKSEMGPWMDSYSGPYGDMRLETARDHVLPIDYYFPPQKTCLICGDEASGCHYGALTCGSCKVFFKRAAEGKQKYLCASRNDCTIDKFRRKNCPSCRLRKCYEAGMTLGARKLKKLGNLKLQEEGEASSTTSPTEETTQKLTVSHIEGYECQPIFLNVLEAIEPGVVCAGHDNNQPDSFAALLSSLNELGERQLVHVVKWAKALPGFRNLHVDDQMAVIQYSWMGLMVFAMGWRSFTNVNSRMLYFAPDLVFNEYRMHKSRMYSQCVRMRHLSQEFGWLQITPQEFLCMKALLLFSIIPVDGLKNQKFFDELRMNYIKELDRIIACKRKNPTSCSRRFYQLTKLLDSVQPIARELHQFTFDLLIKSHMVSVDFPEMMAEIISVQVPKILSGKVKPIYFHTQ
In short: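 We exposed MDA-kb2 cells to compounds under 0.5 nM R1881 stimulation for 16 hr at 37C and quantified MMTV-driven luciferase by luminescence.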

[6] = target: Estrogen receptor (Homo sapiens) (UniProt P03372); assay: qHTS assay to identify small molecule antagonists of the estrogen receptor alpha (ER-alpha) signaling pathway using the BG1 cell line in the presence of 0.1 nM 17-beta-estradiol (AID 1259244); further: nearly all actives have a fitted effect of over 50% in size
Sequence of Estrogen receptor (Homo sapiens) (P03372 whole entry, looked up): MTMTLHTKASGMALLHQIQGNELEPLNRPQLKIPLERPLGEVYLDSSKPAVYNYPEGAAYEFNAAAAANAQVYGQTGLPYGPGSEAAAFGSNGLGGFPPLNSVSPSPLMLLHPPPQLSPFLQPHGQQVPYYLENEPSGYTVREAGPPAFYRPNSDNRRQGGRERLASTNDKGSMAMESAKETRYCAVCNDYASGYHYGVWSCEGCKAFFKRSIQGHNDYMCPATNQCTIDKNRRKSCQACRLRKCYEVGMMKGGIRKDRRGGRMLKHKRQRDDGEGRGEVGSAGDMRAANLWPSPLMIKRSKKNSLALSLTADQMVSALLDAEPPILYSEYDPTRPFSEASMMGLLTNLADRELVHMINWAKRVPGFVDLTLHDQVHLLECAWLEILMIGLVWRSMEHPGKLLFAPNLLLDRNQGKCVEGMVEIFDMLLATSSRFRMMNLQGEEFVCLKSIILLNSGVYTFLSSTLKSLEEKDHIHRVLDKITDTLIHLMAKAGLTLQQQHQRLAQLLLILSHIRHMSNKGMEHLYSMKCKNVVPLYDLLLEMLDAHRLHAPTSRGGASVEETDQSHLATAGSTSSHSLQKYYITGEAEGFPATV
In short: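 VM7Luc4E2; 4xERE-luciferase; 0.1 nM E2 final; 22 h co-incubation, 37C; ONE-Glo luminescence after 30 min at room temperature.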

[7] = qHTS assay to identify small molecule phospholipidosis (PLD) inducers (AID 1259344; active means well fitted curve in the direction sought with a large enough effect; an effect the other way counts as inactive or inconclusive)
In short: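 HepG2 cells grown on collagen I take up LipidTOX Red while exposed to compound for 24 h; after fixation they are imaged at 20x and pit metrics are extracted.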

[8] = qHTS assay to identify small molecule HDAC inhibitors (AID 1259364);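 further: wild-type HCT-116 cells with endogenous class I/II HDAC activity; top concentration of the series differs between compounds; nearly all actives have a fitted effect of over 45% in size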
In short: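 Relative class I and II HDAC activity is taken from the luminogenic signal in HCT-116 cells, with compound exposure 2 hr and reagent development 30 min at room temperature.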

[9] = qHTS assay to identify small molecule HDAC inhibitors - cell viability counter screen (AID 1259365); further: series mostly up to about 92 µM; nearly all actives have a fitted effect of over 50% in size
In short: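 Following a 2hr exposure of overnight-plated wild-type HCT-116 cells to DMSO-delivered compounds, CellTiter-Glo was added and luminescence recorded after 30min at room temperature.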

[10] = qHTS assay to identify small molecule antagonists of the sonic hedgehog signaling (Shh) pathway - cell viability counter screen (AID 1259367); further: nearly all actives have a fitted effect of over 55% in size
In short: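 After a 4 hr settling period, 3T3 Gli1-Luc cells were treated with DMSO-dissolved chemicals and conditioned medium, kept 24 hr at 37C in 5% CO2, and assayed for viability by CellTiter-Fluor fluorescence following 1 hr reagent incubation.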

[11] = qHTS assay to identify small molecule agonists of the sonic hedgehog signaling (Shh) pathway (AID 1259368; calls by dose curve;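 further: NIH/3T3-derived 3T3Gli1-Luc cells carrying a stable Gli1-driven firefly luciferase reporter; series mostly up to about 92 µM; nearly all actives have a fitted effect of over 15% in size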)
In short: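 Mouse fibroblast (NIH/3T3) reporter cells with stably integrated Gli1-Luc were treated 24 hr with compound; firefly luciferase luminescence served as the read-out.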

[12] = target: Estrogen receptor beta (Homo sapiens) (UniProt Q92731); assay: qHTS assay to identify small molecule agonists of the estrogen receptor beta (ER-beta) signaling pathway (AID 1259377; active means well fitted activation curve with a large enough effect in the signal ratio in the repeat runs, not every such curve was filed as active; the % refers to the signal ratio)
Sequence of Estrogen receptor beta (Homo sapiens) (Q92731 whole entry, looked up): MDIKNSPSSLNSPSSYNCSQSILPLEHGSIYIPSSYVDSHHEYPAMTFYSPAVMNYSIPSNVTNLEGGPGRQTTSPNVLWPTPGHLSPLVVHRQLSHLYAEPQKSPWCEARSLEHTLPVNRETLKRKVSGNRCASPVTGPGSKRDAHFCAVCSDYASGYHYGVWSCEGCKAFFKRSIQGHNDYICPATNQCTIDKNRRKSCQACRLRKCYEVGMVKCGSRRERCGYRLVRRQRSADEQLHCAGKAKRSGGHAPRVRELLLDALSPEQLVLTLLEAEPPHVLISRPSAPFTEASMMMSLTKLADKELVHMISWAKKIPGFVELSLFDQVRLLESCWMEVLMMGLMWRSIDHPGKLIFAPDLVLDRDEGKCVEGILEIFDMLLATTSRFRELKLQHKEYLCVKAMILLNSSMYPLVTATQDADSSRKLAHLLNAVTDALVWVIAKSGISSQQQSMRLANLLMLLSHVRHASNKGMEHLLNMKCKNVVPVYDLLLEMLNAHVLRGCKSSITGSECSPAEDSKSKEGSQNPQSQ
In short: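 In HEK293T cells bearing a UAS-beta-lactamase reporter under ER-beta control, DMSO-delivered compounds were incubated for 16 hr at 37C. Activity was detected as fluorescence 2 hours after LiveBLAzer B/G FRET substrate addition.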

[13] = qHTS assay to identify small molecule agonists of the estrogen receptor beta (ER-beta) signaling pathway - cell viability counter screen (AID 1259380); further: nearly all actives have a fitted effect of over 30% in size
In short: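 Cells used were ER-beta-UAS-bla HEK293T in medium with 2% charcoal-stripped FBS. They were treated for 16 hr at 37C. Viability came from CellTiter-Glo luminescence.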

[14] = target: Androgen receptor (Homo sapiens) (UniProt P10275); assay: qHTS assay to identify small molecule agonists of the androgen receptor (AR) signaling pathway in the presence of an antagonist (AID 1259381; calls by dose curve; further: nearly all actives have a fitted effect of over 15% in size)
In short: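 Using human MDA-kb2 cells with an MMTV promoter–luciferase construct (AR and GR response elements), agonist activity is scored under 3.0uM nilutamide (final) co-treatment; 16hr incubation, 37C, luminescence readout via ONE-Glo.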

[15] = qHTS RealTime-Glo MT Cell Viability Assay in HEK293 cells - 8 hour (AID 1224887)
In short: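 Tox21 screen in HEK293 using RealTime-Glo MT chemistry, with cells and reagent co-dispensed. Luminescence proportional to viable cell number was captured at intervals during 40 h compound exposure at 37 C.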

[16] = qHTS assay to identify small molecule agonists of the sonic hedgehog signaling (Shh) pathway - cell viability counter screen (AID 1259366); further: nearly all actives have a fitted effect of over 50% in size
In short: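 After a 4hr attachment at 37C, NIH/3T3 cells bearing an integrated Gli1-driven luciferase reporter were dosed with compounds. Treatment lasted 24hr, with the final hour including CellTiter-Fluor for a fluorescence viability measurement.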

[17] = qHTS assay to identify small molecule antagonists of the sonic hedgehog signaling (Shh) pathway (AID 1259369; calls by dose curve; further: nearly all actives have a fitted effect of over 45% in size)
In short: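 Conditioned medium drives Shh signalling in 3T3Gli1-Luc cells; compounds in DMSO co-applied, 24hr at 37 C, then luciferase luminescence.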

[18] = target: Estrogen receptor beta (Homo sapiens) (UniProt Q92731); assay: qHTS assay to identify small molecule antagonists of the estrogen receptor beta (ER-beta) signaling pathway (AID 1259378; active means well fitted inhibition curve with a large enough effect in the signal ratio in the repeat runs, not every such curve was filed as active; the % refers to the signal ratio)
In short: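 ER-beta-UAS-bla HEK293T (GripTite) cells in 2% charcoal-stripped FBS medium were preincubated 6 hr at 37C, dosed with compound, then stimulated with 1 nM E2 (final) for 16 hr; beta-lactamase reporter read by B/G FRET fluorescence after 2 hr substrate loading.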

[19] = qHTS assay to identify small molecule agonists of the androgen receptor (AR) signaling pathway in the presence of an antagonist - cell viability counter screen (AID 1259379);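 further: MDA-kb2 human breast cancer cells carrying an MMTV luciferase reporter; series mostly up to about 92 µM; nearly all actives have a fitted effect of over 25% in size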
In short: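 A CellTiter-Fluor read-out measured viability of MDA-kb2 reporter cells (MMTV promoter with AR and GR response elements). Treatment: nilutamide 3.0uM final with compounds at 15 concentrations, 16 hr, 37C, 0% CO2.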

[20] = A CellTox Green Cytotoxicity Assay to monitor cytotoxicity in HEK293 cells - 16 hour (AID 1224888); further: nearly all actives have a fitted effect of over 35% in size
In short: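 Seeding of HEK293 cells together with cytotoxicity dye preceded a 5 h incubation at 37 C/5% CO2. Test compounds in DMSO were then added and fluorescence monitored across 40 h.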
On the % scale 0 is the no-effect control and ±100 the full control effect.

COc1cc2c(cc1OC)C(=O)C(CC1CCN(Cc3ccccc3)CC1)C2 (centres undefined)
inactive: Potency [1] | Potency [2] | outcome [3] | outcome [4] | Potency [5] | outcome [6] | outcome [7] | Potency [8] | outcome [9] | outcome [10] | outcome [11] | Potency [12] | outcome [13] | outcome [14]

CNCCS(=O)(=O)O
inactive: Potency [15] | Potency [1] | outcome [3] | outcome [4] | Potency [8] | outcome [9] | outcome [16] | outcome [10] | outcome [11] | Potency [17] | Potency [18] | outcome [19] | outcome [13]

CCCCCC/C=C/C(=O)OC
inactive: Potency [15] | Potency [1] | outcome [3] | outcome [4] | Potency [8] | outcome [9] | outcome [16] | outcome [10] | outcome [11] | Potency [17] | Potency [12] | outcome [13]
active: Potency [2] 49 µM

CCCCCc1cccc(=O)o1
inactive: Potency [15] | Potency [1] | Potency [2] | outcome [3] | outcome [4] | outcome [6] | Potency [8] | outcome [9] | outcome [10] | outcome [11] | Potency [17] | Potency [12] | Potency [18] | outcome [19] | outcome [13]

CC(C)OC(=O)CCC(=O)OC(C)C
inactive: Potency [15] | Potency [1] | Potency [2] | outcome [3] | outcome [4] | Potency [8] | outcome [9] | outcome [16] | outcome [10] | outcome [11] | Potency [12] | Potency [18] | outcome [19] | outcome [13]

COc1nc(N)nc2nc[nH]c12
inactive: Potency [20] | Potency [1] | Potency [2] | outcome [3] | outcome [4] | outcome [6] | Potency [8] | outcome [9] | outcome [16] | outcome [10] | outcome [11] | Potency [17] | Potency [12] | Potency [18] | outcome [19] | outcome [13]

O=Cc1ccccc1Cl
inactive: Potency [15] | Potency [1] | Potency [2] | outcome [3] | outcome [4] | Potency [8] | outcome [9] | outcome [16] | outcome [10] | outcome [11] | Potency [17] | Potency [12] | Potency [18] | outcome [19] | outcome [13]

CC(C)CCOC(=O)c1ccccc1
inactive: Potency [15] | Potency [1] | Potency [2] | outcome [3] | outcome [4] | Potency [8] | outcome [9] | outcome [16] | outcome [10] | outcome [11] | outcome [19] | outcome [13]

COC(=O)c1cc(Cl)cc(Cl)c1
inactive: Potency [15] | Potency [1] | outcome [3] | outcome [4] | Potency [5] | outcome [6] | Potency [8] | outcome [9] | outcome [16] | outcome [10] | outcome [11] | Potency [17] | Potency [12] | Potency [18] | outcome [19] | outcome [13] | outcome [14]

C=CCN1C[C@H](C(=O)N(CCCN(C)C)C(=O)NCC)C[C@@H]2c3cccc4[nH]cc(c34)C[C@H]21
inactive: Potency [15] | Potency [1] | Potency [2] | outcome [3] | outcome [4] | outcome [6] | Potency [8] | outcome [9] | outcome [11] | Potency [17] | Potency [12] | outcome [13]

CC(C)C[C@@H]1[C@H](c2ccccc2)OC(=O)N1CCCN1CCCCCC1
inactive: Potency [15] | Potency [2] | outcome [3] | outcome [4] | Potency [5] | outcome [6] | Potency [8] | outcome [9] | outcome [16] | outcome [10] | outcome [11] | Potency [17] | Potency [12] | Potency [18] | outcome [13] | outcome [14]

CC(O)CC(C)O (centres undefined)
inactive: Potency [15] | Potency [1] | Potency [2] | outcome [3] | outcome [4] | Potency [8] | outcome [9] | outcome [16] | outcome [11] | Potency [17] | outcome [19] | outcome [13]

Cc1cc(-c2ccccc2)nnc1NCCN1CCOCC1
inactive: Potency [15] | Potency [2] | outcome [3] | outcome [4] | outcome [6] | Potency [8] | outcome [9] | outcome [16] | outcome [10] | outcome [11] | Potency [17] | Potency [12] | outcome [19] | outcome [13]

CC1c2ccccc2CN1NC(=O)c1ccc(Cl)c(S(N)(=O)=O)c1 (centres undefined)
inactive: Potency [15] | Potency [2] | outcome [3] | outcome [4] | outcome [6] | PLD induction [7] -1.83% [at 1.53 µM] | Potency [8] | outcome [9] | outcome [16] | outcome [10] | outcome [11] | Potency [17] | Potency [12] | Potency [18] | outcome [19] | outcome [13]

CC(C)CO
inactive: Potency [15] | Potency [1] | Potency [2] | outcome [3] | outcome [4] | outcome [6] | Potency [8] | outcome [9] | outcome [10] | outcome [11] | Potency [12] | outcome [19] | outcome [13]

CC(=O)c1cc(C)oc1C
inactive: Potency [15] | Potency [1] | outcome [3] | outcome [4] | Potency [5] | Potency [8] | outcome [9] | outcome [16] | outcome [10] | outcome [11] | Potency [17] | Potency [12] | Potency [18] | outcome [19] | outcome [13] | outcome [14]

CC(=O)C(C)O (centres undefined)
inactive: Potency [15] | Potency [1] | Potency [2] | outcome [3] | outcome [4] | Potency [8] | outcome [9] | outcome [16] | outcome [10] | outcome [11] | Potency [12] | Potency [18] | outcome [13]

CCCCCCCCCCCCCBr
inactive: Potency [20] | Potency [1] | Potency [2] | outcome [3] | outcome [4] | Potency [8] | outcome [9] | outcome [16] | outcome [10] | outcome [11] | Potency [17] | outcome [19] | outcome [13]
